Reference: PubChem BioAssay AID1159580 (chemical genetic matrix, 2015)
Among all 5,500 compounds or so, about 2,000 (36%) were called active. Another 18% or so got no clear call; they are omitted. Cut-off read from the data, not from the text of the source: active = normalized growth mostly below about 0.91 (no sharp cut-off); inconclusive = no clear call, values can overlap the other calls; inactive = mostly above about 0.92. Some of the results follow.

Assay: chemical genetic growth profiling, strain panel (AID 1159580);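 note: tested at 20 µM; growth read once vehicle control cultures reached saturation at 30 °C; 1 = growth at the plate median or of vehicle wells; lower values mean less growth of the strain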
Conditions: S. cerevisiae deletion strains, growth OD

Measured: normalized growth

CC(C)CCCC(C)[C@H]1CCC2C3CC[C@@H]4C[C@H](O)CC[C@]4(C)C3CC[C@@]21C (stereo partly drawn)
inactive: locus YAL013W, strain DEP1, hits give low values 1.04 | locus YBR021W, strain FUR4, hits give low values 0.992 | locus YBR229C, strain ROT2, hits give low values 1 | locus YCL029C, strain bik1, hits give low values 1.02 | locus YDL035C, strain GPR1, hits give low values 1.02 | locus YDL074C, strain BRE1, hits give low values 1.01 | locus YDL101C, strain DUN1, hits give low values 1.01 | locus YDL185W, strain tfp1, hits give low values 1.02 | locus YDL192W, strain arf1, hits give low values 1 | locus YDR101C, strain arx1, hits give low values 0.991 | locus YDR162C, strain NBP2, hits give low values 1.03 | locus YDR318W, strain mcm21, hits give low values 1.01 | locus YDR388W, hits give low values 1 | locus YDR502C, strain sam2, hits give low values 0.999 | locus YEL061C, strain CIN8, hits give low values 1 | locus YER110C, hits give low values 1.01 | locus YER155C, strain BEM2, hits give low values 1 | locus YER167W, strain BCK2, hits give low values 1.02 | locus YGL078C, strain dbp3, hits give low values 1 | locus YGL086W, strain mad1, hits give low values 1 | locus YGL248W, strain PDE1, hits give low values 1.01 | locus YGR135W, strain pre9, hits give low values 1.01 | locus YGR252W, strain gcn5, hits give low values 0.985 | locus YHR030C, strain SLT2, hits give low values 1.01 | locus YHR079C, strain IRE1 (second series), hits give low values 0.997 | locus YHR094C, strain hxt1, hits give low values 1.01 | locus YHR129C, strain ARP1, hits give low values 1 | locus YHR200W, strain rpn10, hits give low values 1 | locus YIL066C, strain RNR3, hits give low values 1.03 | locus YIL073C, strain SPO22, hits give low values 1.03 | locus YIL125W, strain kgd1, hits give low values 0.999 | locus YIR030C, strain dcg1, hits give low values 1 | locus YJL095W, strain BCK1, hits give low values 1.01 | locus YJL134W, strain LCB3, hits give low values 1.01 | locus YJL168C, strain set2, hits give low values 0.994 | locus YJL187C, strain SWE1 (second series), hits give low values 1.01 | locus YJR043C, strain POL32, hits give low values 1.01 | locus YJR075W, strain HOC1, hits give low values 1 | locus YKL009W, strain mrt4, hits give low values 1.02 | locus YKL068W, hits give low values 1 | locus YKL085W, strain MDH1 (second series), hits give low values 1.01 | locus YKL085W, strain MDH1, hits give low values 1.01 | locus YKL190W, strain CNB1, hits give low values 1.01 | locus YKR001C, strain vps1, hits give low values 0.998 | locus YLR039C, strain RIC1, hits give low values 1.06 | locus YLR058C, strain SHM2, hits give low values 1 | locus YLR102C, strain apc9, hits give low values 1 | locus YLR262C, strain YPT6, hits give low values 1.06 | locus YLR268W, strain sec22, hits give low values 0.999 | locus YLR330W, strain CHS5, hits give low values 1.01 | locus YLR342W, strain FKS1 (second series), hits give low values 1.01 | locus YLR371W, strain rom2, hits give low values 1.02 | locus YLR418C, strain cdc73, hits give low values 0.978 | locus YML016C, strain PPZ1, hits give low values 1.01 | locus YML032C, strain rad52, hits give low values 1 | locus YML124C, strain tub3, hits give low values 1 | locus YMR078C, strain ctf18, hits give low values 1 | locus YMR223W, strain ubp8, hits give low values 1.01 | locus YMR307W, strain GAS1, hits give low values 1.07 | locus YNL067W, strain RPL9B, hits give low values 1.01 | locus YNL153C, strain GIM3, hits give low values 1.01 | locus YNL233W, strain BNI4, hits give low values 1.01 | locus YNL250W, strain rad50, hits give low values 1 | locus YNL271C, strain bni1, hits give low values 1.01 | locus YNL298W, strain CLA4, hits give low values 1 | locus YNL307C, strain MCK1, hits give low values 1.01 | locus YNL322C, strain KRE1, hits give low values 1.01 | locus YNR052C, strain pop2, hits give low values 0.999 | locus YOL006C, strain TOP1, hits give low values 1.04 | locus YOL012C, strain htz1 0.869 | locus YOL147C, strain pex11, hits give low values 0.991 | locus YOR061W, strain CKA2, hits give low values 1.01 | locus YOR069W, strain VPS5, hits give low values 1.01 | locus YOR136W, strain idh2, hits give low values 0.994 | locus YOR144C, strain elg1, hits give low values 0.987 | locus YOR184W, strain ser1, hits give low values 0.989 | locus YOR316C, strain cot1, hits give low values 1 | locus YPL055C, strain LGE1, hits give low values 1.01 | locus YPR119W, strain clb2, hits give low values 1 | locus YPR141C, strain kar3, hits give low values 1.02 | locus YPR163C, strain tif3, hits give low values 1.01 | locus YPR167C, strain met16, hits give low values 1 | strain wtn01, hits give low values 1
